Consider eleven compounds from ChEMBL document CHEMBL3988442, “University of Dundee, Small-Polar-MMV Screening Library” (2021).

Holding throughout (set-up): scale not given: direction of the effect not stated beside the values
For assay [1], the target named is Protein translocase subunit SecA (Escherichia coli (strain K12)) (UniProt P10408). Kind of assay: Assay to Identify E. coli SecA ATPase Inhibitors. Format: functional. The following applies: 30 µM.
Assay [2] has as its target T1, Ubiquitin-activating enzyme e1, putative (Leishmania donovani (strain BPK282A1)) (UniProt E9BSI1).
T1 sequence (whole entry): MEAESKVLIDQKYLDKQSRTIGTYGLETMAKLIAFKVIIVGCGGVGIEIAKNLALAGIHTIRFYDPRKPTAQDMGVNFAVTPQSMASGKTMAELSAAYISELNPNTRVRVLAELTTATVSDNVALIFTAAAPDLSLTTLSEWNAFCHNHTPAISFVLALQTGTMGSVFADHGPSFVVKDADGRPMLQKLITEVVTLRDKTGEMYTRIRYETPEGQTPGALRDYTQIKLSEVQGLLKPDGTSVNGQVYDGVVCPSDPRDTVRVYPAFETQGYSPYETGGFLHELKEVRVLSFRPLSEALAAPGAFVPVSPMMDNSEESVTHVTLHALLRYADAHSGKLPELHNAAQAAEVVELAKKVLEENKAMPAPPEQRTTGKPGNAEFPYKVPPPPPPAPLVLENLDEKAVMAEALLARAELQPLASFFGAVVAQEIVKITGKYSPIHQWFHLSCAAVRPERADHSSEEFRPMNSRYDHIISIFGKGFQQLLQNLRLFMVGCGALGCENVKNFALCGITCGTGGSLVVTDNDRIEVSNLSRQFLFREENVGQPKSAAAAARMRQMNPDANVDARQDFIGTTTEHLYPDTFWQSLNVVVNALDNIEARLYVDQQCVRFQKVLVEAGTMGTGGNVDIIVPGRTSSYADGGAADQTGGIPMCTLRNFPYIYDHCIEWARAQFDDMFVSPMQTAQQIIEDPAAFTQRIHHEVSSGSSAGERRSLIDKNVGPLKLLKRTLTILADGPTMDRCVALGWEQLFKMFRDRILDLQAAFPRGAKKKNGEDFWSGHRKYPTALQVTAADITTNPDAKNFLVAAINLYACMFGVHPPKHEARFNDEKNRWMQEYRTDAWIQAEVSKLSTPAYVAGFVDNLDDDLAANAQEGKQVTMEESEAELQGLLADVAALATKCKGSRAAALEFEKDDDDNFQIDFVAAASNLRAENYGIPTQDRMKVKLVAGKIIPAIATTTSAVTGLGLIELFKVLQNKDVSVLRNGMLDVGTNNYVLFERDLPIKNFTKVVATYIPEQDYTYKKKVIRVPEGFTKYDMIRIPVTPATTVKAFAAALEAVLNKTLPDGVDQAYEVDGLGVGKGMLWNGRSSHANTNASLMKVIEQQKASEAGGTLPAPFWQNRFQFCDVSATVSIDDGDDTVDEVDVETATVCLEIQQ
Kind of assay: Leishmania donovani Ubiquitin Activating Enzyme (LdE1). The following applies: 30 µM. Format: functional.

Assay [3] deals with AMP-activated protein kinase, AMPK (Homo sapiens) (UniProt P54646+O43741+P54619+Q9UGJ0+Q9Y478+Q13131+Q9UGI9). Kind of assay: AMP-dependent Kinase enzyme assay. An in vitro enzyme assay that detects ADP turnover that is directly proportional to AMPK activity. This uses naive AMPK that is activated during the assay with MK-8722. Format: functional. The following applies: 30 µM.

Assay [4] concerns the target Sialic acid-binding Ig-like lectin 9 (Homo sapiens) (UniProt Q9Y336). Put plainly: Hs-Siglec9 ALPHAscreen SOP 20170721. Conditions: 10 µM. Background: Alpha assays give light when donor and acceptor beads are brought close together.
Another assay has as its system Trypanosoma cruzi. Kind of assay: Trypanosoma cruzi phosphomannomutase and mannose-1-phosphate guanylyltransferase assay. In kind it is functional. Conditions: 10 µM.
The target of assay [5] is T2, Arginase-2, mitochondrial (Homo sapiens) (UniProt P78540).
T2 sequence (whole entry): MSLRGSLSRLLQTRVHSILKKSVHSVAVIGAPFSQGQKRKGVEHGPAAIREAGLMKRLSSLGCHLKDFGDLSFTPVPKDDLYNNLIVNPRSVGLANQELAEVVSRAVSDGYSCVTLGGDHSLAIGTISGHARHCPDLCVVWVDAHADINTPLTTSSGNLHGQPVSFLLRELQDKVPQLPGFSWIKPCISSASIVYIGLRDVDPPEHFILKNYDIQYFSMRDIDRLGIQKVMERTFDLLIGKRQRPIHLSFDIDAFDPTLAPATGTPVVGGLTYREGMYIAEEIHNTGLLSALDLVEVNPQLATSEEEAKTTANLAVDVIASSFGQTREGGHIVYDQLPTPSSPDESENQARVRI
Put plainly: in vitro enzyme assay to detect the production of urea directly proportional to the activity of Arginase II. Note: in the data most compounds retested in dose-response had high values. Format: functional. The following applies: 33.3 µM.

Assay [6] addresses T3, Proteasome subunit beta (Trypanosoma cruzi) (UniProt O96673).
T3 sequence (whole entry): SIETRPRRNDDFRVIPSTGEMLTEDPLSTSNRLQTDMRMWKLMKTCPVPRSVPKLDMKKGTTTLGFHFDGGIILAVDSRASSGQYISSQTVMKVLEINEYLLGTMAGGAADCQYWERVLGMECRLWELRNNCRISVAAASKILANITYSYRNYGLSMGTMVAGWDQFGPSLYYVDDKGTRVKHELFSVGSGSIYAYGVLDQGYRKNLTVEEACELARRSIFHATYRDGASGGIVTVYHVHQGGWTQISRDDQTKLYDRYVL
Put plainly: Trypanosoma cruzi proteasome chymotrypsin-like activity (TcProtChymo) assay. Note: in the data most compounds retested in dose-response had high values. Format: functional. Conditions: 9.37 µM.

The species entered for a further assay is Homo sapiens. Put plainly: To identify inhibition of the IFN signalling (Jak-Stat) pathway via expression of an eGFP reporter gene under the control of an IFN-stimulated response element (ISRE) containing MxA promoter. Conditions: 30 µM. In kind it is functional.
Assay [7] concerns the target T4, Tyrosyl-tRNA synthetase, putative (Trypanosoma cruzi (strain CL Brener)) (UniProt Q4DSP6).
T4 sequence (whole entry): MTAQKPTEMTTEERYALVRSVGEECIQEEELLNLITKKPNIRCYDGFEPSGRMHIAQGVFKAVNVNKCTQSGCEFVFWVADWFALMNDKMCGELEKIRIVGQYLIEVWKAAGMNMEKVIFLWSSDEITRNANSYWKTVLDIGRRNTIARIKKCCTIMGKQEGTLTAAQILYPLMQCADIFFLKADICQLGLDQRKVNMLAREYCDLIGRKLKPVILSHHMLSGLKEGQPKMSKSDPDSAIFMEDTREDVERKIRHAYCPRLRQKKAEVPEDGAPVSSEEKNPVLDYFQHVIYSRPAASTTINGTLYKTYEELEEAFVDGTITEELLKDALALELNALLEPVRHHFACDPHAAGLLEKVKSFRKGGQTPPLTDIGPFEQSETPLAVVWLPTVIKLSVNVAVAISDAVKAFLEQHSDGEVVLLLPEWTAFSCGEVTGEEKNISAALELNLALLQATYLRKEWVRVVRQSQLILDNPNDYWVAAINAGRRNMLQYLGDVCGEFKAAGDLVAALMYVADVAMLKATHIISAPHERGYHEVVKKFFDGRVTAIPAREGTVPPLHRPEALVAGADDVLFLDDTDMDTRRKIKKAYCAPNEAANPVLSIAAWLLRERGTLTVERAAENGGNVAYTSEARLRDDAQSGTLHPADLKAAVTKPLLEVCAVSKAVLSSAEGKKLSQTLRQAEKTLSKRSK
Put plainly: Trypanosoma cruzi tyrosyl tRNA synthetase (TcYRS) _High Tyrosine SOP. Note: in the data most compounds retested in dose-response had high values. Conditions: 30 µM. Format: functional.

Assay [8] concerns the target T4, Tyrosyl-tRNA synthetase, putative (Trypanosoma cruzi (strain CL Brener)). Put plainly: Trypanosoma cruzi tyrosyl tRNA synthetase (TcYRS) SOP. In kind it is functional. The following applies: 30 µM.
In assay [9] the target is Chromo domain-containing protein 1 (Saccharomyces cerevisiae (strain ATCC 204508 / S288c) (Baker's yeast)) (UniProt P32657). Kind of assay: ScCHD-1 Enzyme Inhibition Assay. Note: in the data most compounds retested in dose-response had high values. In kind it is functional. The following applies: 30 µM.
Chain of Chromo domain-containing protein 1 (Saccharomyces cerevisiae (strain ATCC 204508 / S288c) (Baker's yeast)) (P32657 whole entry, the tested form may be a part): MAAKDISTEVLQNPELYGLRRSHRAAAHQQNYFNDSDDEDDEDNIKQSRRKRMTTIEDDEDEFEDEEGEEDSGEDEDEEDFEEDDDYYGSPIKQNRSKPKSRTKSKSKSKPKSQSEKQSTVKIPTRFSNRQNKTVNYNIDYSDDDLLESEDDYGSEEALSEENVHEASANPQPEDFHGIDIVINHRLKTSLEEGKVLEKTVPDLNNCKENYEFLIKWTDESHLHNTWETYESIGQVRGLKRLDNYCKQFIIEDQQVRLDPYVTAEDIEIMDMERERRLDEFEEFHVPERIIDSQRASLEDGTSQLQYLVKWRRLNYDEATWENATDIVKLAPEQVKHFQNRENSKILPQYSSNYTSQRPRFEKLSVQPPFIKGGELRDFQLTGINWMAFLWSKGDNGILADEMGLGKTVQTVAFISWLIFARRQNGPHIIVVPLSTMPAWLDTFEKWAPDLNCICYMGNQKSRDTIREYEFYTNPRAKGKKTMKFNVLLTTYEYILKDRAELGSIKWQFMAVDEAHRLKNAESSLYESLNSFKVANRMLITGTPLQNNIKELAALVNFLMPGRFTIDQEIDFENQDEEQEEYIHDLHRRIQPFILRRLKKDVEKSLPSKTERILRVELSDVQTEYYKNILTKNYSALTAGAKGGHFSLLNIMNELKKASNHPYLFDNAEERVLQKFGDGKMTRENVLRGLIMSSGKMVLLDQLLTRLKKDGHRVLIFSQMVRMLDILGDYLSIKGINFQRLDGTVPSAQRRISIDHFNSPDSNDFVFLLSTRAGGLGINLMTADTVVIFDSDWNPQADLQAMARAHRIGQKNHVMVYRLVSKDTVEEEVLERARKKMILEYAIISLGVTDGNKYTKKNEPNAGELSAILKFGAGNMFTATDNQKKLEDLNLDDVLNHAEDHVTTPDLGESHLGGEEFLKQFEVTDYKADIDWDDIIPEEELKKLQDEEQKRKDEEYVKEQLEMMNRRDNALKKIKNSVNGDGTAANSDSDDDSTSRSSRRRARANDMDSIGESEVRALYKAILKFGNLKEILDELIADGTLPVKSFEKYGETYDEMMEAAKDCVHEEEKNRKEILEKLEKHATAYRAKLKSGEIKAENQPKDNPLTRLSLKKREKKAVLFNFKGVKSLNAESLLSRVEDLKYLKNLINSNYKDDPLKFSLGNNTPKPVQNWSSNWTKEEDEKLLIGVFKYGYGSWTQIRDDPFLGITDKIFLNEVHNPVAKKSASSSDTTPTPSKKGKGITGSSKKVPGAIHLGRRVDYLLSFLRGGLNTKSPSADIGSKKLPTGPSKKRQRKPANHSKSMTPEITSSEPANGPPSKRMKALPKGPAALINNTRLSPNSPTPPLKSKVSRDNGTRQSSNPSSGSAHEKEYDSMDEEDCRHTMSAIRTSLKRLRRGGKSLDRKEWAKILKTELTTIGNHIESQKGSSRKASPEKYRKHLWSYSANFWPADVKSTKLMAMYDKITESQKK

For some of these results: Potency and affinity values are given separately.

Chain of Sialic acid-binding Ig-like lectin 9 (Homo sapiens) (Q9Y336 whole entry): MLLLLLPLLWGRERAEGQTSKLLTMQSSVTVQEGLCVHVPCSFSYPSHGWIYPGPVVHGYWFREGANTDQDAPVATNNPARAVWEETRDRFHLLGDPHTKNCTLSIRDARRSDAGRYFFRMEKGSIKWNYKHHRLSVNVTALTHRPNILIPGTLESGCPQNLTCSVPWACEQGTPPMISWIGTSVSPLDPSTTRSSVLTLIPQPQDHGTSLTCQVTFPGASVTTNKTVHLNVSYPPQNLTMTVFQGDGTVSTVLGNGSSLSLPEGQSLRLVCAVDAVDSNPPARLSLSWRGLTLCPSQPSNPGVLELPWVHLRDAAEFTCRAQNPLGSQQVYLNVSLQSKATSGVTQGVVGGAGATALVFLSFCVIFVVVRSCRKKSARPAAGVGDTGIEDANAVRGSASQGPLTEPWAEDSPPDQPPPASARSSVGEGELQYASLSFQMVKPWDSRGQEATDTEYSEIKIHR
Chain of Protein translocase subunit SecA (Escherichia coli (strain K12)) (P10408 whole entry): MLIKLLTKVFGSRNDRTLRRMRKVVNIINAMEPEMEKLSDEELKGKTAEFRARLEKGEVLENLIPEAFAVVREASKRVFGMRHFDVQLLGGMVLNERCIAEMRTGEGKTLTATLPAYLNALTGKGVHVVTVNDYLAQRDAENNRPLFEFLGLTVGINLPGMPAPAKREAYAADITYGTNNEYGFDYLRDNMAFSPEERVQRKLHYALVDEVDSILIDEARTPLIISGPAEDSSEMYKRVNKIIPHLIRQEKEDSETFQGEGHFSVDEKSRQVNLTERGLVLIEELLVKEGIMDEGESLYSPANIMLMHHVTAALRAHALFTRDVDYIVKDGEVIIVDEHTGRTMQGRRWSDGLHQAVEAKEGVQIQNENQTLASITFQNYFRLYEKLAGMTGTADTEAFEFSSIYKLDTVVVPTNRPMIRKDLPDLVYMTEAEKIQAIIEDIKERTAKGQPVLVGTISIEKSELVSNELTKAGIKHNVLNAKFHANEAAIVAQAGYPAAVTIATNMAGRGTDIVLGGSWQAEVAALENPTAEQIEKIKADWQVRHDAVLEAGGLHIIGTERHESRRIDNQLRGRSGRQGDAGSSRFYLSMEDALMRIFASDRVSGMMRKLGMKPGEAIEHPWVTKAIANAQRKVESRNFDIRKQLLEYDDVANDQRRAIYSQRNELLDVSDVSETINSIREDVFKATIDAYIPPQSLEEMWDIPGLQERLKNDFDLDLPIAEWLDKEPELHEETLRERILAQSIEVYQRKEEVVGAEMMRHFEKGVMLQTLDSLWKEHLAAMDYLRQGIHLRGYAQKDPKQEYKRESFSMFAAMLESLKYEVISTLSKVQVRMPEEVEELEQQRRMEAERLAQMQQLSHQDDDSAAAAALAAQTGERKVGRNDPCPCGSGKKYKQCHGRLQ

As to `COc1c(CNC2CCCc3ccccc32)c(C(C)C)nn1C` (stereo unspecified), the Percent Effect was -5.37% in [1]; 21.6% in assay [2]; -16.6% in [3]; 17.5% in assay [4]; 7.71% in the assay on Trypanosoma cruzi; -5.73% in [5]. Also, the Percent Effect is 3.59% in assay [6]; 6.78% in the assay listed under Homo sapiens; 4.95% in assay [7]; 18.3% in [8]; -4.82% in [9].
For `CCc1cccc(NS(=O)(=O)c2cc3c(c(C(=O)O)c2)OCCO3)c1`, the Percent Effect in assay [1] is -5.6%; in assay [2], 1.27%; in [3] it was -5.84%; in assay [4] it was 0.409%; with Trypanosoma cruzi, -1.33%; in assay [5], -0.645%. Further, the Percent Effect is 20.9% in assay [6]; -2.39% in the assay listed under Homo sapiens; -7.29% in assay [7]; -7.59% in assay [8]; -30.6% in [9].
Take `N#CC1(C(=O)Nc2ccc(OC(F)F)cc2)CCCC1`: the Percent Effect in assay [1] is -4.03%; in assay [2] it was 1.39%; in assay [3], 5.97%; in assay [4] it was -0.254%; in the assay with Trypanosoma cruzi, 0.68%; in assay [5], 2.21%. In addition, the Percent Effect in assay [6] was 3.68%; in the assay listed under Homo sapiens, -8.03%; in [7], 2.1%; in [8] it was 5.13%; in [9], -0.635%.
As for `Cc1cccc(C2(C(=O)NCCCn3cccn3)CC2)c1`, the Percent Effect in assay [1] is -2.92%; in assay [2], 19.2%; in assay [3] it was -1.18%; in assay [4], 14.6%; in the assay with Trypanosoma cruzi it was 2.94%; in assay [5], 17.3%. The Percent Effect in assay [6] was 10.5%; in the assay listed under Homo sapiens it was 8.26%; in assay [7] it was 3.23%; in [8], 15%; in assay [9], -6.34%.
As for `CCN1CCN(C2CCN(Cc3nnc(C(C)(C)C)o3)CC2)C1=O`, the Percent Effect in assay [1] is -4.08%; in [2], 13%; in assay [3], 7.53%; in [4], -0.00786%; with Trypanosoma cruzi, 0.686%; in [5] it was 1.05%. In addition, the Percent Effect in assay [6] is 10.3%; in the assay filed under Homo sapiens, 4.76%; in assay [7], 7.62%; in assay [8], 14.1%; in assay [9], -21.7%.
Consider `Cn1cc(N2CC3(CCN(CC4CCOCC4)CC3)OCC2=O)cn1`, for which the Percent Effect in assay [1] was -1.91%; in [2], 9.33%; in [3] it was 1.65%; in assay [4], 6.72%; in the assay on Trypanosoma cruzi, -0.197%; in assay [5], 2.99%. The Percent Effect in [6] was 19.8%; in the assay filed under Homo sapiens, 17.2%; in assay [7] it was 4.23%; in assay [8], 12.8%; in assay [9], -4.82%.
In the case of `Cc1noc(C)c1CN1C[C@@H]2COC[C@H](C(=O)N3CCCCO3)[C@@H]2C1`, the Percent Effect in [1] is -5.77%; in [2], 8%; in assay [3] it was 8.79%; in assay [4], -0.115%; in the assay with Trypanosoma cruzi, -5.12%; in assay [5], -1.17%. For the same compound, the Percent Effect in [6] was 7.31%; in the assay filed under Homo sapiens, 3.63%; in assay [7], 6.38%; in assay [8], 8.97%; in assay [9] it was -0.163%.
As for `NC(=O)c1ccc(NC(=O)CCN2CCCC(N3CCCC3)C2)cc1` (stereo unspecified), the Percent Effect in [1] was -9.36%; in assay [2], 13.5%; in assay [3] it was -4.04%; in assay [4] it was 16.5%; in the assay on Trypanosoma cruzi it was 8.98%; in assay [5] it was 22.5%. Moreover, the Percent Effect in assay [6] was 9.38%; in the assay filed under Homo sapiens, 19.4%; in assay [7] it was 9.9%; in [8] it was 15.8%; in [9], -5.57%.
Consider `CCCc1nc(CN2CCOC(CNc3cccnn3)C2)cs1` (stereo unspecified), for which the Percent Effect is -3.31% in [1]; 2.7% in [2]; -3.87% in assay [3]; 5.09% in assay [4]; -0.849% in the assay with Trypanosoma cruzi; -5.61% in assay [5]. Moreover, the Percent Effect in assay [6] was 10.3%; in the assay listed under Homo sapiens it was 7.16%; in assay [7], 14.3%; in assay [8], 30.9%; in assay [9] it was -7.47%.
`Cc1cc(C)n(CC2CCCN2C(=O)CCCNc2ncccn2)n1` (stereo unspecified): the Percent Effect was -3.06% in [1]; 5.26% in [2]; 1.29% in assay [3]; 7.88% in assay [4]; 3.01% in the assay on Trypanosoma cruzi; 1.15% in assay [5]. The Percent Effect was 5.68% in assay [6]; -8.34% in the assay listed under Homo sapiens; 6.37% in assay [7]; 9.76% in assay [8]; -0.0349% in assay [9].
On to `c1cncc(OCc2nnn3c2CN(Cc2ccsc2)CCC3)c1`, for which the Percent Effect is -3.57% in [1]; 2.67% in assay [2]; -0.385% in assay [3]; 1.61% in assay [4]; 7.72% with Trypanosoma cruzi; -48.2% in [5]. Moreover, the Percent Effect in [6] is 6.84%; in the assay filed under Homo sapiens, 1.38%; in assay [7], -3.12%; in assay [8], -5%; in assay [9], -5.39%.
